Test results as given in PubChem BioAssay.
Records with an inconclusive call do not appear. Active and inactive are the calls of the source.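 How the source made its calls, unless noted: active means GFP response, as percent of the DMSO control, above the screen-wide mean plus 3 SD, about 139; inconclusive means no response measured because the compound's own fluorescence interfered; inactive means the rest.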 Peptide text beside a SMILES is read from it. * marks the point of attachment. Boc = CC(C)(C)OC(=O)*

Legend:
[1] = rapamycin-like changes in RPL19A-GFP expression – cell-based, S. cerevisiae, multiplex flow cytometry, primary screen (AID 1862; in the data active means percent of DMSO control GFP below about 86%;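 further: lower values mimic rapamycin by blocking the RPL19A rise seen in DMSO cells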); settings: S. cerevisiae RPL19A-GFP strain, flow cytometry fluorescence, 3 h; at 10 µM; stronger effect = lower value
[2] = TOR pathway GLN3 branch reporter MEP2-GFP changes – S. cerevisiae, multiplex flow cytometry, primary screen (AID 1867);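 further: median GFP channel fluorescence of barcode-gated MEP2-GFP cells measured by flow cytometry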; settings: S. cerevisiae MEP2-GFP strain, 3 h, at 10 µM, stronger effect = higher value, 100% means same as DMSO wells
[3] = TOR pathway RTG branch CIT2 reporter changes – S. cerevisiae, GFP fusion, multiplex flow cytometry, primary screen (AID 1870;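 active means percent response above a set limit, the screen-wide mean plus 3 SD, cut at about 130% in these data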;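 further: barcoded CIT2-GFP strain pooled with four other GFP strains with rapamycin as positive control; median GFP fluorescence per well over plate mean of DMSO wells so 100% = DMSO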); settings: S. cerevisiae CIT2-GFP expression, 3 h, at 10 µM, stronger effect = higher value
[4] = TOR pathway LAP4-GFP level changes – S. cerevisiae, multiplex flow cytometry, primary screen (AID 1873;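 active means GFP signal, as percent of the solvent control, above the screen mean plus 3 SD, about 149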); settings: S. cerevisiae LAP4-GFP expression, 3 h, at 10 µM, stronger effect = higher value
[5] = yeast AGP1-GFP level changes, GLN3 branch – cell-based, multiplex flow cytometry, S. cerevisiae, primary screen (AID 1887;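 active means GFP signal above the screen-wide mean plus 3 SD, that is over about 124.5% of the solvent control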;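 further: AGP1-GFP fusion strain of S. cerevisiae within a five-strain barcoded multiplex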); settings: 3 h, at 10 µM, stronger effect = higher value
[6] = reduced mouse 2C T cell binding to pMHC/ICAM-1 vesicles – MLPCN validation set, flow cytometry, LFA-1/ICAM-1 modulator project, pilot screen (AID 2523;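 active means response below a set limit, under 55% cells CD8-positive and vesicle-bound, and CD8 cells' 90th-percentile brightness under 279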;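 on vesicle binding response: mean PE anti-B7-1 fluorescence of CD8+ cells relative to row control; 100% = QL9-loaded vesicles with DMSO vehicle in the same plate row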); settings: 2C mouse CD8+ T cells, at 7 µM, stronger effect = lower value; double positive events: measured here: CD8+/vesicle+ event percentage
[7] = molecular target: Integrin beta-1 (Homo sapiens) + Integrin alpha-4 (Homo sapiens) (UniProt P13612+P05556); assay: alpha4beta1 integrin LIBS antibody binding reduction – U937 cells, HUTS-21 mAb, flow cytometry, validation set, VLA-4 allosteric modulator project, pilot screen (AID 2674;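 active means inhibition above 50%, about 3 SD of the validation set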;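 further: antibody binding induced by the VLA-4 ligand LDV present at three times its Kd; 0% = LDV ligand with antibody and no compound and 100% = antibody without LDV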); settings: HUTS-21 LIBS mAb binding, at 6.7 µM, stronger effect = higher value, binding induced by LDV ligand
[8] = calorie-restriction mimetic ROS inhibitors, yeast – validation compound set, pilot screen (AID 2706;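 active means superoxide response below 65% of plate, a cut near 3 SD across the whole screen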;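 further: yeast exposed to compound for one week at 30 degrees C before staining; 100% = mean of all compound wells on the same plate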); settings: S. cerevisiae aging, superoxide DHE fluorescence; at 10 µM, stronger effect = lower value
[9] = molecular target: Beta-adrenergic receptor kinase 1 (Homo sapiens) (UniProt P25098); assay: GRK2 binders displacing RNA aptamer, biochemical, validation, human GRK2, bead flow cytometry (AID 488806;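 active means aptamer binding inhibition above 30%, about 3 SD of noise from non-fluorescent compounds; inactive means inhibition at or below 30%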); settings: bead-bound GRK2, FAM-aptamer displacement, at 10 µM, stronger effect = higher value
[10] = molecular target: AP-2 complex subunit beta (Homo sapiens) (UniProt P63010); assay: beta-arrestin/AP2 interaction blockers – biochemical, validation set, GST-AP2 beads, flow cytometry, pilot screen (AID 504541;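 active means inhibition above 54%, about 3 SD of non-fluorescent compounds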;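 further: AP2 carries R879A mutation and is captured from E. coli lysate; bead-bound FITC arrestin peptide fluorescence measuring arrestin peptide binding to AP2; 0% = DMSO wells and 100% = excess unlabeled arrestin peptide control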); settings: FITC arrestin peptide, at 10 µM, stronger effect = higher value, AP2 beta2 appendage fragment, R879A mutant
[11] = cytosolic pH regulators acting via V-ATPase – S. cerevisiae, pHLuorin, HTS validation (AID 504600; in the data active means response above about 15%;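 further: plate controls were DMSO for no effect and reference compound for full effect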); settings: V-ATPase proton transport, at 10 µM, stronger effect = higher value
[12] = tested on: anti-desmoglein-3 scFv antibody binding to human DSG3; assay: blockers of pathogenic pemphigus antibody–desmoglein-3 binding – biochemical, validation compound set, bead-based, flow cytometry, pilot screen (AID 588368;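 active means binding below the plate cutoff, the plate median minus 3 SD, with a reading above zero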;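 further: signal is the median channel fluorescence of bead-bound GFP antibody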); settings: Protein G beads, DSG3-Fc, scFv-GFP binding, at 10 µM, stronger effect = lower value
[13] = Nile Red efflux blockade in pump-expressing yeast – validation compound set, multiplex, phenotypic, pilot screen (AID 588506;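 active means efflux inhibition above 0.42, the validation set average plus 4 SD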;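 further: Nile Red retained in cells so higher fluorescence means more efflux inhibition; 0 = negative control wells and 1 = enniatin B 25 µM full block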); settings: S. cerevisiae pump-expressing triplex, Nile Red efflux flow cytometry; at 10 µM; stronger effect = higher value; the pumps come from Candida albicans
[14] = molecular target: ATP-binding cassette sub-family B member 6 (Homo sapiens) (UniProt Q9NP58); assay: blockers of ABCB6-driven porphyrin uptake – K562-ABCB6 cells, flow cytometry, validation set, pilot screen (AID 588550;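 active means inhibition above the screen-wide mean plus 3 SD, about 51%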;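 further: 0% = DMSO wells and 100% = benzethonium chloride 70 µM positive control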); settings: K562-ABCB6 porphyrin accumulation, 1 h, at 10 µM, stronger effect = higher value
[15] = AML differentiation inducers, ER-HoxA9 marrow cells – cell-based, GFP/MAC1 double positive, flow cytometry, validation set, primary screen (AID 588685;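 active means differentiation response of at least 50%, scaled between solvent and reference control, from cells with both markers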;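 further: compound exposure lasts four days before antibody staining and flow analysis; 0% = DMSO wells and 100% = 5 µM fulvestrant positive control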); settings: stronger effect = higher value, normalized: vehicle 0, fulvestrant 100

Sequence of ATP-binding cassette sub-family B member 6 (Homo sapiens) (Q9NP58 whole entry, looked up): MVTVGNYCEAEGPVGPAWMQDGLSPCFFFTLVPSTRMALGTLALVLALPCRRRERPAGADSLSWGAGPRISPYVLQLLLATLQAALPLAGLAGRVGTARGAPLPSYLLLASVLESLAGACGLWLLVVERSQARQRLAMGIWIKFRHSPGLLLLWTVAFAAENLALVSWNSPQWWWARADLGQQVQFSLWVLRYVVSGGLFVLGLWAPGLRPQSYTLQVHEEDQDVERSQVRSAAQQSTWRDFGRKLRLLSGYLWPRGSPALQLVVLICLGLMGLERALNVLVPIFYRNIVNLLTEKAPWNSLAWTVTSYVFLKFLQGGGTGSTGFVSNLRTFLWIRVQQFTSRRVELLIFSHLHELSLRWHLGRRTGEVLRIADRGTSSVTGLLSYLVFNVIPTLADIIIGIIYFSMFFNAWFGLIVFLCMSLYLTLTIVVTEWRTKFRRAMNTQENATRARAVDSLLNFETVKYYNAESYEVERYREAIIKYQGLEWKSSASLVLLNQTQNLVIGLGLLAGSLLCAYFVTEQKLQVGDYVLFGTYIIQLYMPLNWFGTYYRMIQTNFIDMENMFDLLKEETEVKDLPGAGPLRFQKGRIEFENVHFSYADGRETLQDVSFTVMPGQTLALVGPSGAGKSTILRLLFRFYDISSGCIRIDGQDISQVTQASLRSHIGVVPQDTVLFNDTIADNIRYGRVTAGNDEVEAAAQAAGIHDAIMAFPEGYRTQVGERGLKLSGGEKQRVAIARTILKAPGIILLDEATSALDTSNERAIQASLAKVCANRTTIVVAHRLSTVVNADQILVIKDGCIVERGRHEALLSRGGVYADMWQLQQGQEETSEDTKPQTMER
Sequence of AP-2 complex subunit beta (Homo sapiens) (P63010 whole entry, looked up, the tested form may be a part, one chain of several): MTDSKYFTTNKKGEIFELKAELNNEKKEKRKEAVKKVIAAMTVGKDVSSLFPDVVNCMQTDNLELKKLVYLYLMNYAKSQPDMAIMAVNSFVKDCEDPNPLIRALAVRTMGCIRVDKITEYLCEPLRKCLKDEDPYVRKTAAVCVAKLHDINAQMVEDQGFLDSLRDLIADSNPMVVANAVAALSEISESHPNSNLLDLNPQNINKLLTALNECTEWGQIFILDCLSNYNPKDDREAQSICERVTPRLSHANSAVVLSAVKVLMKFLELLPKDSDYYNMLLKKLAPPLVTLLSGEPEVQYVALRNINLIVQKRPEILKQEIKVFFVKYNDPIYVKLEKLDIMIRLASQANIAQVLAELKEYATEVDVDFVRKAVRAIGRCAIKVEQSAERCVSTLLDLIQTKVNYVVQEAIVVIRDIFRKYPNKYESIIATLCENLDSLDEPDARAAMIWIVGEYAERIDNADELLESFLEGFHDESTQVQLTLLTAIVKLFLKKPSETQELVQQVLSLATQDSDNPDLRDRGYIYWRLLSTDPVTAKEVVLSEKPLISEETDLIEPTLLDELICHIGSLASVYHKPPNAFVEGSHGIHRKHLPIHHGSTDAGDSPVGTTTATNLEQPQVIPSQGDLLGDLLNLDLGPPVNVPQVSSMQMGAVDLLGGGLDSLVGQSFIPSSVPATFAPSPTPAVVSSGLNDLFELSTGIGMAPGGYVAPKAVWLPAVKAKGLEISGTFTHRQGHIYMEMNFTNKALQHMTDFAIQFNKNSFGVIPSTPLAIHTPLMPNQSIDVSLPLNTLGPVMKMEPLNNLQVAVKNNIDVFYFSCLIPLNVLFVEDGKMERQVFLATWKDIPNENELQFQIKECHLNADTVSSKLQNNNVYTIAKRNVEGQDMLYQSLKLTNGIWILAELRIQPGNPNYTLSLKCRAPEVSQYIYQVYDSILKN
Sequence of Beta-adrenergic receptor kinase 1 (Homo sapiens) (P25098 whole entry, looked up): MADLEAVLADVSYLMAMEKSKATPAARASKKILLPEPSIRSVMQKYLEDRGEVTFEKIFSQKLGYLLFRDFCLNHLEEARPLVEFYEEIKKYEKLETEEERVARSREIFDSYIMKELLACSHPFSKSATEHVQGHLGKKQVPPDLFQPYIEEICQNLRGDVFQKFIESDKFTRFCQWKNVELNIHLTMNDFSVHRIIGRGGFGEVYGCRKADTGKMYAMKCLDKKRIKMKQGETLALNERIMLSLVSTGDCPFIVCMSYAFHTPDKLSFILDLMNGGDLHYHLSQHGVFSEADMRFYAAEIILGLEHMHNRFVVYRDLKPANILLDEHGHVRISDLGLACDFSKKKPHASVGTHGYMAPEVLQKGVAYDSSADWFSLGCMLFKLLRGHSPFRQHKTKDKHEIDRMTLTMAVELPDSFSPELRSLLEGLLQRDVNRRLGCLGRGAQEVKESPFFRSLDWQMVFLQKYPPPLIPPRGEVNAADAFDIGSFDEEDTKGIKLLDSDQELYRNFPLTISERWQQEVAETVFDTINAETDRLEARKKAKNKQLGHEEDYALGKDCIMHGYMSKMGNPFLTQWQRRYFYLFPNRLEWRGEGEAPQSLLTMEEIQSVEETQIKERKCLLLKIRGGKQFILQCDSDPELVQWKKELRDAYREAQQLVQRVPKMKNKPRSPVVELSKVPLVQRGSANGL
Sequence of Integrin beta-1 (Homo sapiens) + Integrin alpha-4 (Homo sapiens) (P05556 whole entry, looked up): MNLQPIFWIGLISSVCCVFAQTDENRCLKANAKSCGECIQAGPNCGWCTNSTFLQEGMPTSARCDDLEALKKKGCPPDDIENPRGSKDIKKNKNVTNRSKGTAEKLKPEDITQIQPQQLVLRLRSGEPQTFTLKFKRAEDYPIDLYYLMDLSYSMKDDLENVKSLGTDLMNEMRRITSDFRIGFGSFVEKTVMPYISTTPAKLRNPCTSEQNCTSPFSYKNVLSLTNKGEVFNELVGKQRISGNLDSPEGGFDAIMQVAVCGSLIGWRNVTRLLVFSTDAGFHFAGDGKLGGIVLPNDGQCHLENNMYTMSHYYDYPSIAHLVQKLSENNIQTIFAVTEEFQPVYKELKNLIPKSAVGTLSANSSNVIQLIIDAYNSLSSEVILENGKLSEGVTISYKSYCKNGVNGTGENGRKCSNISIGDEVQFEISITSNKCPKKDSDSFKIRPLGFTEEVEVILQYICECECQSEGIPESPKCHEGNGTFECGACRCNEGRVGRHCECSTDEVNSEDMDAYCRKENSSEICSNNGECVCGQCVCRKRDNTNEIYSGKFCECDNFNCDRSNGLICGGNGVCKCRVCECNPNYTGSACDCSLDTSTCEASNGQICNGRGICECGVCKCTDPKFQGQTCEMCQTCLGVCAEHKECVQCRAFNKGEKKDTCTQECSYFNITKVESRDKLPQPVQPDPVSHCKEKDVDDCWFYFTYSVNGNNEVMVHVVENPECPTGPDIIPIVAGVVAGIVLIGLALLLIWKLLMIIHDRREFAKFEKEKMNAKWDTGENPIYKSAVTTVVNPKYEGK
Sequence of Integrin beta-1 (Homo sapiens) + Integrin alpha-4 (Homo sapiens) (P13612 whole entry, looked up): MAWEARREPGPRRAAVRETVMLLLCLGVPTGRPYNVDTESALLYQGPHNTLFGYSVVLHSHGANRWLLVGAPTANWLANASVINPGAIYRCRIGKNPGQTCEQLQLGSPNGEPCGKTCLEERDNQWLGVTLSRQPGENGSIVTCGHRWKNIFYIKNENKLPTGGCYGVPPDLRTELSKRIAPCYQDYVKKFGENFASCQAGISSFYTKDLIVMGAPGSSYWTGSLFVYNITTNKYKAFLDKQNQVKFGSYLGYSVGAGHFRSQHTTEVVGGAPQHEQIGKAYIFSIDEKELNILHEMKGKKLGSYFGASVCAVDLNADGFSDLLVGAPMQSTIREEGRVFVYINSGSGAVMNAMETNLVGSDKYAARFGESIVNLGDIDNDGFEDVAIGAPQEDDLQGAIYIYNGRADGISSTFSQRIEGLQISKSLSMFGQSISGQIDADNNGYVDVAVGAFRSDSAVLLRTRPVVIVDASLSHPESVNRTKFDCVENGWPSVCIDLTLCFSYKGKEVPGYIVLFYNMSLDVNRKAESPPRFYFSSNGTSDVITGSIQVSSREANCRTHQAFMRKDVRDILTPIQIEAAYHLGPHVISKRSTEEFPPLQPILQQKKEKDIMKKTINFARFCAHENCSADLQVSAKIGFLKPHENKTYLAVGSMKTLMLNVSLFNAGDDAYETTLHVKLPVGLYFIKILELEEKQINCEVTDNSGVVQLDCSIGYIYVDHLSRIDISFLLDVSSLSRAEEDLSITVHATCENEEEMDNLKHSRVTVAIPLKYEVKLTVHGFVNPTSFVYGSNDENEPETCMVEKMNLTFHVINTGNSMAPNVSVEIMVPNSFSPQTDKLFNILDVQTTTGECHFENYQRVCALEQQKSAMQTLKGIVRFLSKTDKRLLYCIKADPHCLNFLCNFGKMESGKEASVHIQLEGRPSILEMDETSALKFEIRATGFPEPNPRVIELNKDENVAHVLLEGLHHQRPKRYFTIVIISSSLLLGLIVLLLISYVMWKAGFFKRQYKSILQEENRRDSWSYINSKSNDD

NC(=O)c1c(-c2ccccc2)oc2ccc(O)cc12
66.7%: double positive events [6]
inactive: percent of DMSO control GFP [1] 100% | GFP response vs DMSO [2] 97.9% | percent response of DMSO control [3] 90% | GFP response vs DMSO [4] 100% | GFP response, % of DMSO [5] 98.5% | vesicle binding response [6] 260% | inhibition [7] 14.7% | superoxide response (% of plate) [8] 90.9% | aptamer binding inhibition [9] 0% | inhibition [10] -7.96% | response [11] -1.1% | binding (% of control) [12] 102% | efflux inhibition (fraction of control) [13] -0.09 | inhibition [14] 10% | differentiation response [15] -13.1%

C=CCc1cccc2cc(C(=O)Nc3ccc(CC(=O)O)cc3)c(=O)oc12
63.1%: double positive events [6]
inactive: percent of DMSO control GFP [1] 98.6% | GFP response vs DMSO [2] 106% | percent response of DMSO control [3] 94.9% | GFP response vs DMSO [4] 100% | GFP response, % of DMSO [5] 97.8% | vesicle binding response [6] 207% | inhibition [7] -2.11% | superoxide response (% of plate) [8] 141% | aptamer binding inhibition [9] 2% | inhibition [10] 28.6% | response [11] -3.63% | binding (% of control) [12] 100% | efflux inhibition (fraction of control) [13] 0.1 | inhibition [14] 5% | differentiation response [15] 7.87%

CC(=O)O[C@]1(C(C)=O)CC[C@H]2[C@@H]3C=C(Cl)C4=CC(=O)CC[C@]4(C)[C@H]3CC[C@@]21C
inactive: percent of DMSO control GFP [1] 99.3% | GFP response vs DMSO [2] 89.7% | percent response of DMSO control [3] 102% | GFP response vs DMSO [4] 84.3% | GFP response, % of DMSO [5] 97.2% | vesicle binding response [6] 201% | inhibition [7] -20.8% | superoxide response (% of plate) [8] 108% | aptamer binding inhibition [9] -1% | inhibition [10] -12.8% | response [11] -0.6% | binding (% of control) [12] 105% | efflux inhibition (fraction of control) [13] -0.12 | inhibition [14] 9% | differentiation response [15] -9.89%
48.7%: double positive events [6]

CC(C)NC(=O)C1(c2ccccc2)CCOCC1
inactive: percent of DMSO control GFP [1] 100% | GFP response vs DMSO [2] 95.9% | percent response of DMSO control [3] 104% | GFP response vs DMSO [4] 99.4% | GFP response, % of DMSO [5] 99.3% | vesicle binding response [6] 191% | inhibition [7] -51.5% | superoxide response (% of plate) [8] 99.3% | aptamer binding inhibition [9] 4% | inhibition [10] 3.27% | response [11] 0.02% | binding (% of control) [12] 98.2% | efflux inhibition (fraction of control) [13] -0.01 | inhibition [14] 4% | differentiation response [15] -0.2%
62.2%: double positive events [6]

CCOC(=O)C(=O)Nc1ccc(Oc2ccccc2)cc1
inactive: percent of DMSO control GFP [1] 96.8% | GFP response vs DMSO [2] 105% | percent response of DMSO control [3] 101% | GFP response vs DMSO [4] 106% | GFP response, % of DMSO [5] 97.8% | vesicle binding response [6] 101% | inhibition [7] 18.4% | superoxide response (% of plate) [8] 101% | aptamer binding inhibition [9] 3% | inhibition [10] 9.79% | response [11] 1.03% | binding (% of control) [12] 105% | efflux inhibition (fraction of control) [13] -0.05 | inhibition [14] 4% | differentiation response [15] -26%
61.7%: double positive events [6]

CN(CCCN1CCOCC1)Cc1cn(C)nc1-c1ccccc1F
inactive: percent of DMSO control GFP [1] 95.5% | GFP response vs DMSO [2] 106% | percent response of DMSO control [3] 104% | GFP response vs DMSO [4] 124% | GFP response, % of DMSO [5] 114% | vesicle binding response [6] 246% | inhibition [7] -8.78% | superoxide response (% of plate) [8] 104% | aptamer binding inhibition [9] -1% | response [11] 2.44% | binding (% of control) [12] 112% | efflux inhibition (fraction of control) [13] 0.04 | inhibition [14] 2% | differentiation response [15] -1.05%
62.1%: double positive events [6]
active: inhibition [10] 70.2%

CC(C)(C)OC(=O)N1CCCC1C(=O)NC(Cc1ccccc1)C(=O)O (stereo not drawn) (Boc-Pro-Phe-OH; configuration not given here)
61.4%: double positive events [6]
inactive: percent of DMSO control GFP [1] 101% | GFP response vs DMSO [2] 98.9% | percent response of DMSO control [3] 104% | GFP response vs DMSO [4] 104% | GFP response, % of DMSO [5] 102% | vesicle binding response [6] 186% | inhibition [7] 13.8% | superoxide response (% of plate) [8] 92.5% | aptamer binding inhibition [9] -1% | inhibition [10] 9.73% | response [11] 4.48% | binding (% of control) [12] 101% | efflux inhibition (fraction of control) [13] 0.22 | inhibition [14] 10% | differentiation response [15] 7.87%

Cn1c2c(c(=O)[nH]c1=O)C(c1ccc(O)cc1)C1=C(N2)c2ccccc2C1=O (stereo not given)
inactive: percent of DMSO control GFP [1] 99% | GFP response vs DMSO [2] 97.9% | percent response of DMSO control [3] 101% | GFP response vs DMSO [4] 87.3% | GFP response, % of DMSO [5] 94.6% | vesicle binding response [6] 228% | inhibition [7] -3.04% | superoxide response (% of plate) [8] 92.2% | aptamer binding inhibition [9] -2% | inhibition [10] 8.12% | response [11] -0.45% | binding (% of control) [12] 96.9% | efflux inhibition (fraction of control) [13] -0.01 | inhibition [14] 9% | differentiation response [15] 11.1%
62.7%: double positive events [6]

CC(C)[N+](C)(CCOC(=O)C1c2ccccc2Oc2ccccc21)C(C)C
inactive: percent of DMSO control GFP [1] 99.6% | GFP response vs DMSO [2] 101% | percent response of DMSO control [3] 109% | GFP response vs DMSO [4] 85.3% | GFP response, % of DMSO [5] 101% | vesicle binding response [6] 192% | inhibition [7] 1.62% | superoxide response (% of plate) [8] 81.9% | aptamer binding inhibition [9] 0% | inhibition [10] -3.24% | response [11] 9.45% | binding (% of control) [12] 97.3% | efflux inhibition (fraction of control) [13] -0.09 | inhibition [14] 7% | differentiation response [15] 1.41%
56%: double positive events [6]

Cn1c(=O)c2c(ncn2CC(O)CO)n(C)c1=O (stereo not given)
inactive: percent of DMSO control GFP [1] 100% | GFP response vs DMSO [2] 99.9% | percent response of DMSO control [3] 93.9% | GFP response vs DMSO [4] 104% | GFP response, % of DMSO [5] 99.4% | vesicle binding response [6] 114% | inhibition [7] 11.9% | superoxide response (% of plate) [8] 93.5% | aptamer binding inhibition [9] 2% | inhibition [10] -7.53% | response [11] -0.09% | binding (% of control) [12] 81.7% | efflux inhibition (fraction of control) [13] 0.22 | inhibition [14] 9% | differentiation response [15] -8.27%
53.8%: double positive events [6]
